# Measurements reported in PubChem BioAssay AID1508600 (Functional Genomics Laboratory (NCATS/FGL), 2020).
# Hit rate of the full screen: of about 53,000 sequences, about 3,700 (7%) were called active. This is one part of a sample in which actives are shown more often than they occur.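 Rule for the calls: active = gene knockdowns whose robust z-score for IL-1 alpha signal is at least 2 or at most -2, so actives lie on both sides; inactive = the rest.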
# Assay: Components of the Cytosolic LPS Sensing Pathway: Gene Identification via Genome-wide siRNA Screen;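 note: robust z of the log signal after scaling to non-targeting control siRNA wells of the plate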
# Conditions: RAW264.7 macrophages, IL-1a HTRF, actives lie on both sides, screened at 100 nM (by protocol), cells primed 5 h with Pam3CSK4 first
# How it was run: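 Three distinct siRNAs per gene were tested singly at 100 nM in RAW264.7 macrophages. Following Pam3CSK4 priming and 24 hour LipidA transfection, IL-1a secretion was read by HTRF.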
row,Sequence,z-score
1,CCUUCUACCUACUUAUUGGTT against Tomm70a,0.178 (inactive)
2,GCUAACCAGUCAGUUGAUCTT against Mocs1,-0.086 (inactive)
3,GGAUGCAUGAGAAAUGUUATT against Tbc1d14,-0.0572 (inactive)
4,GGCAGUAAGGCUCCAAUCUTT against Tcp10a,-2.1 (active)
5,GGAGAGUCCAUACCAGAACTT against C1qa,0.0536 (inactive)
6,GCUGUUUUACCUUAAUCCCTT against Tnfsf18,0.601 (inactive)
7,GGAUAAUGUGAAGUUCAAGTT against Rpl38,0.493 (inactive)
8,GGUCGUGCAUGACAACUAUTT against Itk,2.62 (active)
9,CCACUAUGUUCUGUGGCAATT against Olfr736,-2.33 (active)
10,GGUUUUGAGAAGAUAACUCTT against Zfp236,0.67 (inactive)
11,GCCCUUACUUAGGUCUAGGTT against Kctd12,-0.522 (inactive)
12,GCUUCGACACUUUAUUUCUTT against Cnp,0.26 (inactive)
13,CGAGAGCUAAAAAGAGUAATT against Chd1,0.42 (inactive)
14,GGUUCUCCAAGGAAAGAGGTT against 2310002L09Rik,2.8 (active)
15,GCUACUGCACAAAGUUACGTT against Ankrd36,-0.0351 (inactive)
16,CCUACAAACCAGAAGAGGUTT against Akr1c19,0.285 (inactive)
17,GGAAAGUUUGCACUGUAAATT against Tiam2,-0.207 (inactive)
18,GGAAAUUUGCCGGCCAAAUTT against Fam83a,0.557 (inactive)
19,GCAUUCGUUCGGCACGUGUTT against Bcl2l14,-0.0672 (inactive)
20,UGCCCAAGACUCAGAAGUCTT against Igf1,0.0658 (inactive)
21,GGCAGUUAGUAAGUUUAAATT against Eif5a2,1.22 (inactive)
22,GCUUCUUCCUUAGAUGGCATT against Kcnb1,-1.32 (inactive)

row,Sequence,z-score
1,CCAGAGUCUUUGGUAAUGCTT against Krtap3-3,1.07 (inactive)
2,GGACGUGCUUACAUUGUACTT against Pcdhb9,-0.212 (inactive)
3,GGUCAUAGAUGAGCUUAGUTT against Appl1,-0.763 (inactive)
4,GCAAUGUGCACGAUGAUGATT against Pik3cg,-0.79 (inactive)
5,GCAUCCUUCUGAGUUGAUGTT against Tollip,-1.02 (inactive)
6,GAGCAUAGAAACCAUGCACTT against Acot2,-0.621 (inactive)
7,GCUUACUUCCAAGGUCUACTT against Ptch2,0.905 (inactive)
8,GGCAGUUAUUCAGAAUUGATT against Nfu1,-2.2 (active)
9,GGGAGAUCUUGACAAAUUCTT against Aplp1,2.32 (active)
10,GGAUUUAACCCUGAGAUACTT against Grpel2,0.621 (inactive)
11,CGGUAUUUGUCUGUAUCCUTT against Npc2,-1.71 (inactive)
12,GGAUAAUUUUGGAAGCAGATT against Rheb,-0.299 (inactive)
13,GCUUGAAGUCUCUUGCUGGTT against Nhlrc2,3.53 (active)
14,GCCGAGCUCAUCAUCAUGATT against Prss40,2.5 (active)
15,GGGAAGAGAAUGAGAUAAATT against F7,3.22 (active)
16,GGUCACUUCCUUAAUUUUATT against Disc1,-1.62 (inactive)
17,GCUCGAUAUAAUUUCACACTT against Neto1,-0.75 (inactive)
18,GGCAGAUUACUCUGAAUGATT against Prdx4,0.326 (inactive)
19,GGAGAAGGUAGUUCUGAAATT against Slc7a11,-0.349 (inactive)
20,GGGUAUUUUGACAAUUUGGTT against Lrig3,-0.576 (inactive)
21,GCGAUGCUGGCAAGUAUGUTT against Robo1,0.45 (inactive)
22,GGUUGACACUCUGAGGGAATT against Pld2,-0.175 (inactive)

row,Sequence,z-score
1,GGCUCAUUGGACAUAUAUGTT against Casp8ap2,-1.77 (inactive)
2,CGAGCAUUCACCGUACGUATT against Id4,0.0542 (inactive)
3,GCAAAACACACUGAUGGUGTT against Stx16,0.835 (inactive)
4,GGGCAAUUCUAUCAAAGAGTT against Gps1,-2.14 (active)
5,GGAAACCUGAUUAUCAUCATT against Olfr791,-0.337 (inactive)
6,GCAGCAUCGCGUAGAAACATT against Gar1,-0.566 (inactive)
7,GGACCAUCACUUCCAGCUATT against Rab1b,-0.726 (inactive)
8,GGAAGACCAAUAGUACUGCTT against Il1rn,-0.0282 (inactive)
9,GCUGUACUAUCUUUUUCAUTT against Olfr165,-0.0549 (inactive)
10,GGUGUCUGACUUUAAGAAGTT against Foxred1,-0.247 (inactive)
11,GGACCACUCUGAAUAAGACTT against Ttc12,-1.3 (inactive)
12,GGUGUUUGUGAAGGAGCAGTT against Fam117a,2.98 (active)
13,GCUGAGGCAUAAAAACGAGTT against Atad3a,-0.643 (inactive)
14,GGCUGUGCAAGCAAAACCUTT against Mad1l1,-1.43 (inactive)
15,GGUCUGGAGACAAUCAUCATT against Rnf222,-2.47 (active)
16,GCCGGACAACUCUAAUCAGTT against Herpud1,3.22 (active)
17,GGUGUUCCUGGUGAAGCAATT against Camk1g,0.875 (inactive)
18,GCUUAGUGACCAUCUCCGUTT against Epop,0.236 (inactive)
19,GGUUGUGAGCUAACAAUGGTT against B430209F14Rik,1.25 (inactive)
20,CGCUUCAUGACUUCUGAAUTT against Ppp1r32,0.0722 (inactive)
21,GGAAGUUAAGCAUAGUUUCTT against Flrt3,1.15 (inactive)
22,GGAACUGUUUCUCUUUCCUTT against Rad9a,-1.45 (inactive)

row,Sequence,z-score
1,GAUUUGGUGUCUGCCGAGATT against Prrt1,1.73 (inactive)
2,GGUGUACCUCUGAAAAAAATT against Zbp1,-1.5 (inactive)
3,GCAAAGUGGAUAUAGUGUCTT against Gprin1,-0.217 (inactive)
4,GGAAGUCCAUCUCUUUUGCTT against Olfr56,0.213 (inactive)
5,CGUACUUCAGCGAUUUAAATT against Exoc2,0.555 (inactive)
6,CCAAUUGAAACUCUUUUCCTT against Thada,0.562 (inactive)
7,CCGAGAUUGCCUGUUUGGUTT against Rnf144b,2.08 (active)
8,GCUCCUUUAGUCCUCACCATT against Mrpl10,-2.15 (active)
9,CCUGUCUGGACUUGUCUAATT against Ica1,-2.05 (active)
10,GCGACCAGCAGGUCAAAAUTT against Hoxd12,3.09 (active)
11,GGAUGUUAAAAUUGCCCUGTT against Olfr911-ps1,0.896 (inactive)
12,GCAUCCUGAGCAGUGAUAUTT against Taar7b,-1.75 (inactive)
13,GCCUGGUAGUUAGUCAGAATT against Klf11,2.4 (active)
14,GGCAGAAGAAGAGUUCAACTT against Atp6v1e1,-1.1 (inactive)
15,CCCAGAUGAACAAAUGACCTT against Tceanc,0.582 (inactive)
16,CCUAAUUGUAGUAGUACUATT against Olfr117,-0.955 (inactive)
17,GGUUCGUCGCCUUUUAGGGTT against Alx4,3.74 (active)
18,GGAAAUGGUCCCUCUGUGUTT against Tspoap1,-2.99 (active)
19,CCCUGGUUGUUUGUAGAGUTT against Armt1,2.38 (active)
20,GGACUAUUGUCUCAUUUGATT against Olfr1189,1.04 (inactive)
21,GGCAAUUCUCUGUAUCCACTT against Cyp2d34,-0.358 (inactive)
22,CCUUCUCCAUGUCAGAUCUTT against Col5a2,0.23 (inactive)

row,Sequence,z-score
1,GGAUAAGAAGCGAUUUGAATT against Rcn2,-0.294 (inactive)
2,CCUGGACCCAUGAAGUCUUTT against Ahnak,0.911 (inactive)
3,CCACAACUAUGAGUCUAUUTT against Ech1,2.05 (active)
4,GGUGACUUUUUGGUACAGATT against Mthfr,0.558 (inactive)
5,GGAAGGUGUCAAUAAAGAUTT against Lypd3,0.0184 (inactive)
6,GUGGCAGCACGACCUAUUCTT against Alyref2,-0.175 (inactive)
7,GGCUUUUCUGCCAUUUAUGTT against Sox18,0.23 (inactive)
8,CCAAUUAUGUGAGAAGUGATT against Snx24,0.463 (inactive)
9,GGACUUUGAAGAACUAAGUTT against Tfrc,1.01 (inactive)
10,CGGACUAUUGGAGACCAACTT against Gpsm2,2.16 (active)
11,GGACGAAGACACCAAAGUGTT against Camk2a,-1.31 (inactive)
12,CCCUAGACUUGAGAGUUUUTT against Eif2s1,1.29 (inactive)
13,GGUAACUGUGGACUUAUCUTT against Olfr665,-2.17 (active)
14,GUUUUAGGCAACCUUGGGUTT against Olfr1038-ps,-0.14 (inactive)
15,GGAAGAAUCUGAUUCGUAATT against Snapc5,-1.28 (inactive)
16,GGAACAGUCUGAAAUACACTT against Usp18,-0.907 (inactive)
17,GCAGCAUGCCUGAAUAUUUTT against Prcp,0.172 (inactive)
18,CCUCAUGGUGAUGAUAUCCTT against Taar6,-1.35 (inactive)
19,CAACCGUUGUGGCCAUGACTT against Olfr59,-0.332 (inactive)
20,CCUAUGUUUGGUGAUUAUGTT against Alg6,0.264 (inactive)
